Assay outcomes: PubChem BioAssay, Broad Institute
Many of the other results were omitted from the sample, so hits are more common in it than they were.
DUX4 inh: blocks DUX4-driven transcriptional activation | 0.8% of 37,000 active | activity change, negative = inhibition, % (test concentration not listed) | 293T-iDUX4 ZSCAN4-Gaussia luciferase reporter, 24 h; stronger effect = lower value | AID 1224904;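 active = mean inhibition of at least 10% in the main channel, exceeding the control channel by a set limit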;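 note: 0% = median of neutral control wells and -100% = median of positive control wells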
* marks the source's active call; other numbers are inactive results; ! = not confirmed by another sample.

SMILES | DUX4 inh
COc1ccc2c3c([nH]c2c1)[C@H](CO)N(Cc1ccccc1Cl)CC31CCN(C(C)=O)CC1 | -28*
O=C(Cc1ccccc1)N1CC(=O)N2[C@H](CO)[C@@H](c3ccc(C#CCc4ccccc4)cc3)[C@@H]2C1 | -33*
COCC#Cc1ccc([C@@H]2[C@@H](CO)N3CCCCN(C(=O)Nc4cc(F)ccc4F)C[C@@H]23)cc1 | -1
CN1CCCCN2[C@H](C1)[C@H](c1ccc(C#Cc3ccccc3F)cc1)[C@@H]2CO | -6
COc1cccc(NC(=O)N2C[C@H](O)COC[C@@H]3O[C@@H](CC(=O)NC4CCCC4)CC[C@H]32)c1 | 4
CN1c2ccc(Br)cc2[C@H]2[C@H](CCN2S(=O)(=O)c2cccc(F)c2)[C@H]1CO | 7
CN1CCN(C(=O)C[C@@H]2C[C@@H]3c4cc(NC(=O)Nc5ccc(C(F)(F)F)cc5)ccc4O[C@@H]3[C@H](CO)O2)CC1 | 1
COc1ccc(C#Cc2ccc([C@@H]3[C@@H](CO)N4CCCCN(Cc5ccncc5)C[C@H]34)cc2)cc1 | -26*
C/C=C/c1ccc([C@@H]2[C@@H](CO)N3CCCCN(C(=O)Nc4ccc(OC)cc4)C[C@@H]23)cc1 | -27*
CC[C@H]1CC=CC[C@@H](C)Oc2ccccc2C(=O)N(C)[C@H](C(C)C)C(=O)N1 (mixture of isomers) | -2
COCC(=O)N1CC[C@@H]2[C@H](CO)Nc3ccc(-c4ccc(C(=O)N(C)C)cc4)cc3[C@@H]21 | -1
Cc1noc(C)c1NC(=O)NCC[C@@H]1CC[C@H](NC(=O)Cc2cccnc2)[C@H](CO)O1 | -1
O=C(C[C@H]1C[C@@H]2c3cc(NC(=O)C4CCOCC4)ccc3O[C@@H]2[C@@H](CO)O1)NCc1ccc2c(c1)OCO2 | 1
CCNC(=O)[C@H]1[C@H](CO)[C@H]2Cn3c(ccc(-c4ccc(F)cc4)c3=O)[C@H]2N1C(=O)Cc1cccnc1 | 4
O=C(Cc1ccccc1)N1CC(=O)N2[C@@H](CO)[C@@H](c3ccc(C#CCc4ccccc4)cc3)[C@@H]2C1 | 1
O=C(c1ccccc1)N1C[C@@H]2[C@H](c3ccccc31)[C@H](CO)N2Cc1ccccc1F | 0
O=S(=O)(Cc1ccccc1)N1CCCCN2[C@H](CO)[C@@H](c3ccc(-c4ccc(F)cc4)cc3)[C@@H]2C1 | -32*
COc1ccc2c3c(n(C)c2c1)[C@H](CO)N(C(=O)Nc1ccccc1F)CC31CN(C)C1 | 1
O=C(C[C@H]1CC[C@@H](NC(=O)c2ccc3c(c2)OCO3)[C@@H](CO)O1)NCc1ccc(Oc2ccccc2)cc1 | -45*
O=C(c1ccccc1)N1CC2(C1)[C@H](c1ccccc1)[C@H](CO)N2CC1CC1 | -10
COCC(=O)N1CC[C@@H]2[C@H]1c1cc(C#Cc3ccc(OC)cc3)ccc1N[C@@H]2CO | -18*
Cc1cccc(-c2ccc([C@H]3[C@@H](CO)N4CCCCN(Cc5ccncc5)C[C@@H]34)cc2)c1 | 7
O=C(N[C@H]1CC[C@H](CCNS(=O)(=O)c2ccccc2Cl)O[C@@H]1CO)c1ccc(F)cc1 | 3
O=C(Cc1ccccc1)N1CC(=O)N2[C@@H](CO)[C@H](c3ccc(C#CCc4ccccc4)cc3)[C@@H]2C1 | 0
O=C(NCCc1ccncc1)[C@H]1N[C@H]2c3ccc(/C=C/c4ccccc4)c(=O)n3C[C@H]2[C@@H]1CO | 0
SMILES | DUX4 inh
COCCNC(=O)C[C@@H]1CC[C@H]2[C@@H](COC[C@H](O)CN2C(=O)Nc2ccccc2OC)O1 | 4
O=C(CN1CCOCC1)N1C[C@@H]2N[C@H](C1)C2c1ccc(/C=C/c2ccccc2)cc1 (stereo partly drawn) | -5
CC(=O)N1[C@@H]2c3ccc(C4=CCCC4)c(=O)n3C[C@H]1[C@H](CO)[C@H]2C(=O)N[C@H](C)c1ccccc1 | -4
O=C([C@H]1[C@H](CO)[C@H]2Cn3c(cccc3=O)[C@@H]1N2CC1CCCCC1)N1CCOCC1 | 2
C[C@@H]1CCCCO[C@@H](CN(C)C(=O)Nc2ccc(F)cc2)[C@@H](C)CN([C@@H](C)CO)C(=O)c2cc(NC(=O)NC3CCCCC3)ccc2O1 | 7
C[C@H](CO)N1C[C@H](C)[C@H](CN(C)C(=O)NC2CCCCC2)Oc2ccc(N(C)C)cc2CC1=O | -2
O=C(C[C@H]1CC[C@@H](NC(=O)CN2CCOCC2)[C@@H](CO)O1)NCCc1ccncc1 | -1
Cn1cnc(S(=O)(=O)N2C[C@H](O)COC[C@@H]3O[C@H](CC(=O)NCc4cc(F)cc(F)c4)CC[C@H]32)c1 | 2
C[C@@H]1CCCCO[C@@H](CN(C)Cc2ccc(C(F)(F)F)cc2)[C@@H](C)CN([C@@H](C)CO)C(=O)c2cc(NC(=O)Nc3cccc4ccccc34)ccc2O1 | 4
C/C=C/c1ccc(C2[C@@H]3CN(C(=O)Cc4ccccc4)C[C@H]2N3)cc1 (stereo partly drawn) | 8
CC(=O)N1CC[C@@H]2[C@H]1c1cc(-c3cccc(F)c3)ccc1N[C@@H]2CO | 22
Cc1ccccc1-c1ccc([C@H]2[C@H]3CN(C(=O)Nc4cccc(F)c4)CCCCN3[C@H]2CO)cc1 | -5
O=C(C[C@H]1C[C@H]2c3cc(NC(=O)Cc4ccncc4)ccc3O[C@H]2[C@H](CO)O1)NCc1cc(F)ccc1F | -36*
CCC(=O)N1[C@H](CO)[C@H](c2ccccc2)[C@H]1CN(CC1CCC1)S(C)(=O)=O | 0
O=S(=O)(c1ccc(F)cc1)N1CCCCN2[C@@H](CO)[C@@H](c3ccc(C4=CCCCC4)cc3)[C@@H]2C1 | -4
CNC(=O)C[C@@H]1CC[C@@H]2[C@H](COc3ccc(NC(=O)Nc4ccc(F)c(F)c4)cc3C(=O)N2C)O1 | -2
OC[C@H]1Nc2ccc(-c3cccc(F)c3)cc2[C@H]2[C@@H]1CCN2Cc1ccncc1 | -20*
O=C(C1CCC1)N1CC2(C1)[C@H](c1ccccc1)[C@H](CO)N2Cc1cccnc1 | 4
O=C1[C@@H](Cc2ccc(F)cc2)CCn2cc(nn2)COC[C@H]2CCCN12 | -3
CC(C)CC#Cc1ccc([C@H]2[C@H]3CN(C(=O)c4cccc(F)c4)CC(=O)N3[C@H]2CO)cc1 | -4
CC(C)[C@H](C)NC(=O)N(C)C[C@@H]1OCc2ccccc2-c2c(n(C)c3ccccc23)C(=O)N([C@H](C)CO)C[C@H]1C | 8
Cc1ccc(-c2cnc3c(c2)C(=O)N([C@@H](C)CO)C[C@@H](C)[C@@H](CN(C)Cc2ccccc2C(=O)O)O3)cc1 | -2
CN1[C@@H]2Cn3c(ccc(-c4ccc(F)cc4)c3=O)[C@H]1[C@@H](C(=O)N1CCCCC1)[C@@H]2CO | -2
